# IDE inh: inhibitors of human insulin-degrading enzyme in cells. HEK cells, FAbetaB cleavage, fluorescence polarization. inhibition, % at 5.59 µM. hit rate 0.41% among 320,000;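 active means percent inhibition above the average of all tested compounds plus 3 SD, set per screening campaign, cut at about 16% in these data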;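 further: IDE supplied by intact live HEK cells; FP after avidin binding of uncleaved biotin substrate so inhibition keeps polarization high; 0% = DMSO wells and 100% = 60 µM reference IDE inhibitor Ii1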
# TPT1 inhibitor: inhibitors of Candida albicans tRNA 2'-phosphotransferase TPT1 | recombinant caTPT1, FP RNA substrate dephosphorylation | inhibition, % at 5 µM | hit rate 0.81% among 300,000;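 active means inhibition above the mean of all tested compounds plus 3 SD, set per screening campaign, cut at about 24% in these data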;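 further: plate controls were DMSO alone for no effect and ferristatin control at 100 nM for full effect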
# CRFR2-BP ag: CRF-BP/CRF-R2 complex agonism | HEK293 CRF-R2/CRF-BP, calcium dye fluorescence (FLIPR); percent of saturating CRF peptide response | activation, % at 13.2 µM | hit rate 0.46% among 350,000;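 active means activation of at least 50%, plus an integration ratio under a set limit after plate pattern correction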;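 further: plate controls were neutral control wells without compound for no effect and CRF at EC100 for full effect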
# IDE cell activ: activators of human insulin-degrading enzyme in cells; P14735; HEK cells, FAbeta-B cleavage, fluorescence polarization; 0% vehicle, 100% cell-free pure enzyme wells; activation, % at 5.96 µM; hit rate 0.073% among 340,000; AID 493087;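 active means activation above the mean of all tested compounds plus 3 SD, set per screening campaign, cut at about 17% in these data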
# HNF4A DNA FP: change in binding of human HNF4 alpha to DNA. P41235. HNF4a-FITC DNA binding, fluorescence polarization, 1 h. activity change, % at 10 µM. hit rate 0.3% among 360,000. AID 1224865; in the data active means activity change above about 30%, passing the limit was not always enough
# Target sequence (P41235 whole entry, looked up): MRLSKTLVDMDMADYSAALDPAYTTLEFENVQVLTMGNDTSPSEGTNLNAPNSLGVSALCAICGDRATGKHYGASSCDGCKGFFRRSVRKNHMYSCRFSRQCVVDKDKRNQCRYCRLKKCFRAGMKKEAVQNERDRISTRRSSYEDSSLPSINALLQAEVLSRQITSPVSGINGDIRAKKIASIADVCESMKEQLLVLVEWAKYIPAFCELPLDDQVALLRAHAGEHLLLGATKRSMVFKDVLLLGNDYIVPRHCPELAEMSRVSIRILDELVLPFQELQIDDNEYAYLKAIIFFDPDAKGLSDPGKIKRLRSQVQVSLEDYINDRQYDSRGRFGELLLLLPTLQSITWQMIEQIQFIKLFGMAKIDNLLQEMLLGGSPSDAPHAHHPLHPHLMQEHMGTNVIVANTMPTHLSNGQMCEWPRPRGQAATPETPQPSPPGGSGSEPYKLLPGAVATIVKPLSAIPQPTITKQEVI
# TPT1 inh confirm: confirmation of Candida albicans TPT1 inhibitors; hit rate 74% among 2,400; inhibition, % at 5 µM; shares compounds with TPT1 inhibitor; recombinant caTPT1, fluorescence polarization, RNase T1 coupled; AID 2149;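 active means inhibition above the primary screen limit, the mean inhibition of all tested compounds plus 3 SD, cut at about 25% in these data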
# RNase T1 counter: RNase T1 inhibition in TPT1 counter-screen | shares compounds with TPT1 inhibitor | RNase T1 cleavage, fluorescence polarization, 1536-well | inhibition, % at 5 µM | hit rate 83% among 2,400 | AID 2153;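 active means inhibition above the solvent-only control well mean plus 3 SD, limit set per screening run, cut at about 23% in these data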;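 further: plate controls were DMSO wells with enzyme for no effect and wells without RNase T1 for full effect; inhibitors block cleavage so intact labeled substrate keeps polarization high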
# Target sequence (P00651 whole entry, looked up): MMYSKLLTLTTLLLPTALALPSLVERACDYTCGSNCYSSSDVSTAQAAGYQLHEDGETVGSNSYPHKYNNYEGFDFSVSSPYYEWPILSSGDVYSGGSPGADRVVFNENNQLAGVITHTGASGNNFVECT
# An asterisk follows results filed as active; · = not tested or not shown. Hits are enriched below; roughly 1.4% of the tested compounds scored in any of these assays.
SMILES,IDE inh,TPT1 inhibitor,CRFR2-BP ag,IDE cell activ,HNF4A DNA FP,TPT1 inh confirm,RNase T1 counter
ClC1(Cl)CC1CSc1nc2ccccc2[nH]1 (configuration not stated),-6,-2,-3,-1,3,·,·
CN(C)S(=O)(=O)N1CCc2ccc(NC(=O)c3ccc(C(F)(F)F)cc3)cc2C1,4,1,0,3,1,·,·
O=C(/C=C/N1CCOCC1)c1cc2ccccc2o1,2,26*,0,-1,-1,3,9
N#CC1=C(N)C2=C(N3CCCCC3)CCCC2C1(C#N)C#N (configuration not stated),2,-3,4,-4,-2,·,·
COc1ccc2nc(C)cc(NCc3ccc(F)cc3)c2c1,13,69*,73*,-12,147,82*,85*
CCOC(=O)N1CCN(/C=C(\C#N)c2nc3ccccc3s2)CC1,7,75*,3,2,29,44*,54*
O=C(Cc1ccc(Cl)cc1)Nc1ccccc1N1CCN(C(=O)c2ccccc2)CC1,-1,2,3,1,2,·,·
CN1CCN(S(=O)(=O)c2ccc(Sc3nnc(-c4cccs4)n3-c3ccccc3)nc2)CC1,0,34*,1,2,2,3,5
O=C(NC(C(=O)N/N=C/c1c2ccccc2cc2ccccc12)c1n[nH]c(=O)c2ccccc12)c1ccccc1 (configuration not stated),3,0,0,4,3,·,·
Cc1cccc(NC(=O)Nc2nnc([C@H]3C[C@H](O)[C@@H](CO)O3)s2)c1,·,·,·,·,-3,·,·
CCC(CC)C1C(C#N)=C(N)SC(N)=C1C#N,-1,39*,2,0,8,15,15
CCCCCCc1cc2cc(C(N)=O)c(=N)oc2cc1O,0,67*,·,·,·,8,22*
O=C(OCCO)c1c(-c2ccccc2)oc2c1C(OCCO)CCC2 (configuration not stated),·,·,·,·,-5,·,·
CN1CCc2c(sc(/N=C/c3cccs3)c2C(N)=O)C1,-2,39*,60*,-7,20,43*,56*
N=C1S/C(=C\c2ccc(-c3ccccc3C(=O)O)o2)C(=O)N1c1ccc2c(c1)OCO2,·,·,-2,1,-10,·,·
CC(C)(C)c1ccc(C(=O)OC/C(O)=C(\C#N)c2nc3ccccc3s2)cc1,-5,1,26,-2,-1,·,·
N#C/C(C(N)=O)=C1/SC(Cc2ccc(F)cc2)C(=O)N1c1ccccc1 (configuration not stated),9,28*,-2,-4,2,4,5
COc1ccc(-c2cn3c(C)c(C(=O)Nc4cccc(C)n4)sc3n2)cc1,1,7,2,-1,11,·,·
N#Cc1c(-c2ccco2)cc(-c2ccc(F)cc2)nc1N,3,25*,0,-1,44*,30*,38*
O=C(O)C(Cc1ccccc1)N1C(=O)C2C3CCC(C3)C2C1=O (configuration not stated),·,·,9,·,-2,·,·
COC1C(CO)OC(n2c3c(Cl)cccc3c3c4c(c5c6cccc(Cl)c6[nH]c5c32)C(=O)NC4=O)C(O)C1O (configuration not stated),·,·,67*,-5,85,·,·
O=C(NCCS(=O)(=O)N1CCN(c2ccccc2F)CC1)c1ccc2c(c1)OCO2,-3,1,0,3,6,·,·
CCOC(=O)C1(CCCc2ccccc2)CCN(S(C)(=O)=O)CC1,2,3,1,-1,-1,·,·
CCCc1nc2ccc(Cl)cn2c1Cc1ccccc1,·,·,·,·,1,·,·
O=C(O)c1ccccc1C(=O)OCC1CCC(=NO)CC1 (configuration not stated),·,·,3,·,1,·,·
SMILES,IDE inh,TPT1 inhibitor,CRFR2-BP ag,IDE cell activ,HNF4A DNA FP,TPT1 inh confirm,RNase T1 counter
CCOc1cc(/C=C2\SC(=O)N(c3ccc(O)cc3)C2=O)ccc1O,14,70*,5,-22,8,74*,77*
CCCC1=[N+](CC(=O)c2ccccc2)CCn2cccc21,1,86*,7,-4,-3,8,14
O=C(/C=C/N1CCOCC1)c1coc2ccccc12,7,26*,-1,7,2,1,14
NC(=O)c1c(NC(=O)c2c(F)cccc2F)sc2c1CCN(Cc1ccccc1)C2,3,36*,23,-6,6,14,23*
COc1cc([N+](=O)[O-])cc(/C=N/NC(=O)c2cc(C)nc3ccccc23)c1O,-2,18,2,-1,4,·,·
C=CCn1c(-c2ccccc2)c[nH]c1=S,0,-3,5,-1,1,·,·
Cc1ccc(C)c(S(=O)(=O)Nc2ccc(C(=O)N3CCC3)cc2)c1,-1,0,0,1,0,·,·
O=C(CSc1nnc(-c2cccs2)n1C1CC1)NCC1CCCO1 (configuration not stated),7,·,1,2,0,·,·
CC(NC(=O)/C(=C/c1cccc([N+](=O)[O-])c1)NC(=O)c1ccco1)C(=O)O (configuration not stated),6,130*,2,-2,-1,3,8
Cc1c(C#N)c(O)[nH]c(=O)c1N=Nc1ccc(S(N)(=O)=O)cc1,4,25*,0,3,7,14,26*
Cc1cccc2c1cnn2C(=O)CCC(=O)NCC(C)c1ccccc1 (configuration not stated),3,5,-2,0,-2,·,·
O=C(Nc1ccn(-c2ccccc2)n1)c1ccccc1Br,-4,34*,2,4,3,4,10
CCOC(=O)CSc1nc2ccccc2n1C(=O)OCC,2,39*,1,-5,22,37*,47*
Cc1ccc(C2C(C#N)=C(N)Oc3c2sc2ccccc32)o1 (configuration not stated),12,65*,·,·,·,86*,96*
NNC(=O)c1oc2nc(-c3ccco3)cc(-c3ccco3)c2c1N,-1,66*,2,·,10,48*,61*
CCCc1nc2ccc([N+](=O)[O-])cc2[nH]1,7,29*,-1,1,4,4,7
O=[N+]([O-])c1ccc(/C=N/Nc2ccc3ccccc3c2)o1,11,32*,3,-9,10,39*,47*
Cc1cc(/C=C2\SC(=S)NC2=O)c(C)n1-c1ccccc1,13,73*,8,·,75*,69*,83*
Cc1cc(O)ccc1N/C=C(\C#N)c1nc2ccccc2o1,0,4,1,7,5,·,·
O=C(CCCN1C(=O)/C(=C\c2cccs2)SC1=S)Nc1ccc(O)cc1C(=O)O,-2,1,-1,1,6,·,·
